FLuc counter = inhibits or activates purified firefly luciferase, miR-21 counter-screen. 360,000 compounds, 6.9% hits. P08659. Potency, µM (doses to about 57.5 µM), usual class: inhibitors. AID 588342. purified FLuc, Km substrates, luminescence inhibition; note: nearly all actives have a fitted effect of over 55% in size
Target sequence (P08659 whole entry, looked up): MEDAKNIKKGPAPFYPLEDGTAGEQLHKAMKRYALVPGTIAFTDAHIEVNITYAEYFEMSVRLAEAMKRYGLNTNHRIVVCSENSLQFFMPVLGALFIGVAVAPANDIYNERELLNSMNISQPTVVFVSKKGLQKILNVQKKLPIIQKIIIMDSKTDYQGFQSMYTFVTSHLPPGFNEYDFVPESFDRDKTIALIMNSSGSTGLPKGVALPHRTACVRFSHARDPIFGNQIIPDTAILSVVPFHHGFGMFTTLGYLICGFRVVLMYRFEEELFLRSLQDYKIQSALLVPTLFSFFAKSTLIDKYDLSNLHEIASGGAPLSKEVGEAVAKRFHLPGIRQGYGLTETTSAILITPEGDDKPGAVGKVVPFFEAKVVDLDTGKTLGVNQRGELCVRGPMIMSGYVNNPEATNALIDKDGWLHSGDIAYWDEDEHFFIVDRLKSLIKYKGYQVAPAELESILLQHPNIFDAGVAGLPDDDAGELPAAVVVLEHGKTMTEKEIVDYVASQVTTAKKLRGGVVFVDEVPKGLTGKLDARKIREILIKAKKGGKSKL
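Purified P. pyralis luciferase, 10 nM final, with Km-level 10 uM D-luciferin and 10 uM ATP in 50 mM Tris acetate pH 7.5, 10 mM Mg acetate, 0.01% Tween-20, 0.05% BSA; 6-point qHTS titration about 60 µM downward; luminescence read.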
NPC1 prom act = activates the NPC1 promoter; Huh7 NPC1 promoter luciferase reporter, 24 h; Potency, µM (top dose mostly 9.22 µM), usual class: activators; 320,000 compounds, 2.4% hits; AID 485313; note: nearly all actives have a fitted effect of over 60% in size
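Stably transfected Huh7 (NPC1 promoter→luciferase), 1500 cells/well in Opti-MEM + 10% FBS, 2 h settle, then compound 24 h at 37 °C. Luminescence after 10 min with Amplite reagent.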
uPA generation = blocks generation of uPA at the cell surface. cell surface uPA generation assay, qHTS. Potency, µM (highest dose often 38.3 µM), most hits filed as inhibitors. 330,000 compounds, 0.31% hits; active = well fitted inhibition curve with a large enough effect; inconclusive = small, poorly fitted or top-dose-only effect; inactive = no such curve, though single readings can be large or run the other way; tested in mouse RAW 264.7 cells; note: nearly all actives have a fitted effect of over 55% in size
Rab9 promoter act = activates the Rab9 promoter | 320,000 compounds, 2.8% hits | Potency, µM (series often up to 9.22 µM), actives largely listed as activators | Huh7 Rab9 promoter-luciferase reporter, luminescence, 24 h; note: nearly all actives have a fitted effect of over 60% in size
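Steps: seed 1500 Huh7 Rab9-luc cells per well, rest 2 h at 37 °C; add compound in DMSO; incubate 24 h; add luciferase reagent, 10 min ambient; read luminescence.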
SMN2 splice enh = SMN2 splice variant enhancement | 210,000 compounds, 2.8% hits | Potency, µM (series often up to 46.1 µM), actives largely listed as activators | HEK293 SMN2-luciferase splicing reporter, luminescence, 30-36 h; note: nearly all actives have a fitted effect of over 55% in size
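HEK293 cells carry an SMN2 […]–luciferase reporter in which exon 7 inclusion puts luciferase in frame. Cells were plated 10-12 h before compound addition, then incubated 30-36 h at 37C. ONE-Glo luminescence was read; sodium butyrate at 4.5 mM final served as control.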
ELG1 genotoxic = induces genotoxicity in HEK293T cells with luciferase-tagged ELG1; 330,000 compounds, 1.3% hits; Potency, µM (top dose mostly 46 µM), most hits filed as activators; AID 504466; HEK293T ELG1-luciferase reporter, luminescence, 16 h; note: nearly all actives have a fitted effect of over 60% in size
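Quantitative HTS format in 1536-well plates. HEK293T ELG1-luciferase reporter cells receive test compound and are incubated 16 hr at 37 °C, 5% CO2; ONE-Glo added, 30 min room temperature, then luminescence read.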
Hits are given with their value; . = inactive; ? = inconclusive; / = no result given; [ ] = remark or other dose. In the library only some 7.3% were active in any assay of this set; here they are far more common. Unless noted, calls come from the whole dose curve; as a rule, active = well fitted curve in the direction sought with a large enough effect; inconclusive = small, poorly fitted or top-dose-only effect, or another doubt; inactive = no such curve, though single readings can be large; an effect the other way counts as inactive or inconclusive.

SMILES	FLuc counter	NPC1 prom act	uPA generation	Rab9 promoter act	SMN2 splice enh	ELG1 genotoxic
O=C(O)[C@@H]1CCCN1Cc1ccc2c(c1)OCO2	/	/	/	/	.[9.22 µM]	/
N#Cc1ccccc1OCC(O)CNCCNC(=O)Nc1ccccc1 (configuration not stated)	/	/	/	/	.	/
Cc1ccccc1NC(=O)COc1ccc2c(c1)OC(C)(C)CC2=O	24µM	?	.	?	/	.
CC(Cl)c1cc(-c2ncc(C(F)(F)F)cc2Cl)no1 (configuration not stated)	?	.	.	.	.	.
Cc1nnc(SCc2nc3ccccc3s2)n1N	9.5µM	.	.	.	/	13µM
Cc1cccn2c(=O)cc(COc3cccc(NC(=O)c4cccc(Cl)c4)c3)nc12	.	/	/	/	/	/
O=C(Cc1ccc2ccccc2c1)NC(Cc1ccccc1)C(=O)O (configuration not stated)	/	/	.	/	/	.
CCN1CCc2c(sc(-n3cccc3)c2C(C)NC(=O)Nc2ccc(C(=O)OC)cc2)C1 (configuration not stated)	.	/	/	/	/	/
O=C(CCC(=O)N1CCOc2ccccc21)Nc1ccccc1Br	.	.	.	.	/	.
COc1cccc(Nc2nnc(SCC(=O)Nc3sccc3C(N)=O)s2)c1	11µM	.	.	.	.	.
COc1cccc(-c2cc(N3C(=O)Nc4ccccc4N3O)n[nH]2)c1	15.1µM	.	.	.	.	.
Cc1ccccc1C(=O)Nc1nnc(SCC(=O)NCc2ccco2)s1	1.7µM	1.8µM	?	1.8µM	/	2.9µM
Oc1cc2c(cc1O)C1c3ccc(O)c(O)c3OCC1(O)C2 (configuration not stated)	8.49µM	.	.	.	.	.
Cc1cc(C)c2cc3c(N)c(C(=O)N4CCOCC4)sc3nc2c1	11µM	?	.	?	/	.
COc1ccc(Nc2oc(-c3ccc(OC)cc3)nc2C#N)cc1	2.4µM	?	.	3.5µM	/	?
O=C(CNC(=O)c1ccco1)Nc1ccc(Cl)cc1	?	?	.	?	/	?
CC(=O)Oc1cc2c(c(C)c1OC(C)=O)CC=C1[C@]3(C)CC[C@]4(C)CC[C@@](C)(C(=O)O)CC4[C@]3(C)CC[C@]12C (some centres not stated)	/	/	/	/	.	/
Cc1cc(C)c(NC(=O)C(C)n2nc(C)c3sc4ccccc4c3c2=O)c(C)c1 (configuration not stated)	.	/	/	/	/	/
CCOc1cc2c(C#N)c(N3CCCCC3)nc(N)c2c(N)n1	15µM	.	.	?	.	?
CNC(=O)c1ccsc1NC(=O)c1sc2ccccc2c1Cl	3.79µM	?	?	?	12.6µM	.
O=C(N/N=C/c1ccc(Cl)cc1Cl)c1n[nH]c2c1CCCC2	?	.	.	.	14µM	?
Cc1ccc(-n2nc3ccc(NC(=O)c4ccc5c(c4)OCO5)cc3n2)cc1	.	.	/	.	.	.
O=C(O)c1cc(S(=O)(=O)O)cc(Nc2c3ccccc3nc3ccccc23)c1O	8.5µM	.	.	.	/	.
FC(F)(F)C(Cl)Br (configuration not stated)	/	/	/	/	.	/
Cc1cc(=O)n2[nH]c(-c3ccc(C(C)(C)C)cc3)cc2n1	11µM	.	/	.	.	.
SMILES	FLuc counter	NPC1 prom act	uPA generation	Rab9 promoter act	SMN2 splice enh	ELG1 genotoxic
O=C(Nc1ccc2c(c1)OCO2)c1ccc(N2CCCC2)c([N+](=O)[O-])c1	19µM	.	.	.	.	.
COCCn1c(COc2ccc(C)cc2)nc2ccccc21	9.5µM	?	.	?	.	.
COc1ccc(C2CC(c3ccccc3)=NN2c2ccc(S(N)(=O)=O)cc2)cc1 (configuration not stated)	9.53µM	.	.	.	/	.
COC(=O)c1cccc(NC(=O)Cc2nc(-c3ccccc3)sc2-c2ccc(C)cc2)c1	.	.	.	.	.	.
CCOc1ccc2nc(-c3ccccc3)[nH]c2c1	1.1µM	0.79µM	.	?	14µM	?
CC(C)(C)c1ccc(/C=N/Nc2cccc(C(=O)O)c2)cc1	0.17µM	0.5µM	?	1.1µM	0.1µM	0.15µM
CC(=O)c1ccc(N(C(=O)c2csnn2)C(C(=O)NC(C)(C)C)c2cccs2)cc1 (configuration not stated)	.	.	.	.	/	.
Cc1ccc(SCCC(=O)N2CCOCC2)cc1	?	.	.	.	?	.
COc1cc(/C=C2/C(=O)N(c3cccc(Br)c3)N=C2C)cc(OC)c1O	17µM	.	.	.	/	.
CC(C)c1ccc(Nc2nnc(SCC(=O)Nc3ncc(S(=O)(=O)c4ccc([N+](=O)[O-])cc4)s3)s2)cc1	0.85µM	2.8µM	?	1.4µM	22µM	?
Cc1ccc(C(=O)NCC(=O)NC2CCC(C)CC2)s1 (configuration not stated)	.	.	.	.	/	.
Cc1ccc(NC(=O)CN2C(=O)C(C)(C)c3ccccc32)cc1	.	/	/	/	/	/
Cn1c(Cc2nc3ccccc3n2C)nc2ccccc21	.	.	.	.	/	.
COc1cc(OC)cc(-c2nc3ccccc3s2)c1	8.5µM	.	/	.	?	?
C/C(N)=C(/C#N)C(=O)CSc1ccccc1F	?	?	.	3.5µM	?	?
CN1C(=O)S/C(=C/c2ccc(OCc3cccc(C(=O)O)c3)cc2)C1=O	2.7µM	0.4µM	.	0.28µM	/	?
O=C(Nc1ccc(F)cc1Cl)c1ccc2c(=O)n3c(nc2c1)CCC3	.	3.2µM	.	3.5µM	/	.
CCOc1ccc(-c2noc(-c3ccncc3)n2)cc1OCC	.	.	.	.	.	.
O=C(Nc1ccc2c(c1)OCCO2)c1cc2sccc2n1Cc1ccc(F)cc1	?	.	.	.	.	.
COCC(C)NC(=O)c1cc2cc(OC)ccc2[nH]1 (configuration not stated)	?	.	.	.	/	.
O=C(Nc1cc2c(cc1Cl)OCCCO2)c1ccccc1	13µM	?	.	2.8µM	11µM	6.3µM
CCCCOc1ccc(C(=O)Nc2sc3c(c2C(=O)OCC)CCCCC3)cc1	.	/	/	/	.	/
O=c1[nH]c(=O)c2cc([N+](=O)[O-])cc([N+](=O)[O-])c2[nH]1	?	.	.	.	.	.
COc1ccc(OC)c(/C=C/C(=O)Nc2ccc(OC)nc2)c1	?	.	.	.	.	.
O=C(COc1ccccc1)NCc1ccc2c(c1)CCN2C(=O)c1ccc(Cl)cc1	.	/	/	/	/	/
SMILES	FLuc counter	NPC1 prom act	uPA generation	Rab9 promoter act	SMN2 splice enh	ELG1 genotoxic
COc1cccc(C(=O)N2CCC(C(=O)Nc3cccc(Cl)c3)CC2)c1	.	/	/	/	.	/
COc1ccc2oc(C(=O)NNC(=O)c3ccc(F)cc3)c(C)c2c1	?	.	.	.	/	?
CCSc1ncnc2c1oc1ccccc12	?	.	.	.	/	?
Cn1nc(C(=O)NCc2ccccc2Cl)c2c1-c1ccccc1SC2	.	/	/	/	/	/
O=C(OCC(=O)c1ccc(Cl)s1)c1cnccn1	19µM	.	.	.	/	.
Nc1ccn(Cc2ccc(F)cc2)n1	.	.	.	.	.	.
CCCNC(=O)NC1CCCc2ccccc21 (configuration not stated)	.	.	?	.	.	.
Cc1ccc2nc(-c3ccc(N)cc3)sc2c1	0.107µM	0.316µM	.	0.224µM	/	?
O=C(Nc1ccc(Cl)cn1)c1ccc2ccccc2n1	1.5µM	?	.	?	20µM	?

Source: PubChem BioAssay (National Center for Advancing Translational Sciences (NCATS))
